# Test results: PubChem BioAssay
# Values joined by “and” are separate entries in the source; they are usually repeats but may differ in a detail not shown here. Equal values may be shown once. Active and inactive are the calls of the source.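 How the source made its calls, unless noted: active means compounds that lower survival of DLD-1 colon cancer cells in the luminescence readout, no cutoff given; inactive means the rest.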
# Assays:
# [1] = stimulators of nuclear beta-catenin in C2C12, primary screen, imaging, WNT3A-conditioned medium, mouse C2C12, NPC library (AID 1117326; in the data active means nuclear beta-catenin stimulation mostly above about 4.2%, no sharp cut-off; inactive means mostly below about 10%); settings: stronger effect = higher value
# [2] = growth inhibition of GSK3B-pretreated HCT116 cells – cell-based, CellTiter-Glo, 0.2 to 20 µM (AID 1117336;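 active means compounds lowering colon cancer cell viability after pretreatment blocking the GSK3B kinase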); settings: HCT116 viability after GSK3B inhibitor, at 20 µM, stronger effect = higher value
# [3] = HCT116 colon cancer cell growth inhibition, primary screen, CellTiter-Glo luminescence, NPC library (AID 1117342;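 active means compounds that lower survival of HCT116 colon cancer cells in the luminescence readout, no numeric limit stated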); settings: at 20 µM (top of the series)
# [4] = CellTiter-Glo luminescent readout of SW480 viability loss, NPC library primary (AID 1117343;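 active means compounds that lower viability of the colon cancer cells in the luminescence readout, with no numeric limit stated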); settings: CellTiter-Glo luminescence; at 20 µM (top of the series) unless noted
# [5] = decreased DLD-1 cellular survival, CellTiter-Glo luminescent readout, NPC compound collection, primary HTS (AID 1117346); settings: DLD-1 viability, CellTiter-Glo luminescence; at 20 µM (top of the series)
# [6] = sensitizers of A549 cells to miR-34 induction, primary screen, imaging, A549 dox-inducible miR-34, nuclei and caspase counts (AID 1347080;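 active means compounds whose cell count with miR-34 switched on is under 0.7 times the count with it off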); settings: A549 miR-34 inducible, Hoechst nuclei count, 48 h
# [7] = viability rescue of complex I mutant cybrids, primary screen, cell-based, galactose medium, ATP luminescence (AID 1645843;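 active means z-score of at least 1.8 in each of two replicates, scored against plate mean and spread of sample wells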;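 further: positive z means more ATP and so rescue of galactose-driven cybrid death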); settings: complex I mutant cybrid cells, 72 h, stronger effect = higher value
# [8] = stimulators of insulin release from INS-1E, primary screen, cell-based, 5 mM glucose, NPC library (AID 1117329;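 active means compound raises insulin release from rat beta cells at 5 mM glucose, no numeric limit stated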); settings: rat INS-1E insulin secretion, at 10 µM, stronger effect = higher value
# [9] = inhibition of endothelial tube formation, primary screen, imaging, VEGF stimulated, CD31 staining, tube area, NPC library (AID 1117340;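 active means compound that reduces growth-factor-driven endothelial tube area in a mixed cell culture, no cutoff stated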); settings: VEGF-stimulated ADSC/ECFC co-culture, at 10 µM, stronger effect = higher value
# [10] = glucagon-like peptide 1 release enhancers, primary assay, NCI-H716 cell line, NPC library (AID 1117341;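 active means compound raises GLP1 secretion from the human gut endocrine cells, with no numeric limit stated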); settings: NCI-H716 cells, at 10 µM, stronger effect = higher value
# [11] = polyglutamine-triggered caspase-3 activation inhibitors, cell-based (AID 1583); settings: polyglutamine-induced caspase-3 activation, cell assay; stronger effect = higher value;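 tested at 10 µM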
# [12] = hESC survival regulators, cell-based (AID 493140; call rule not given here;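 further: cells exposed to compounds for four days before counting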); settings: human embryonic stem cell survival screen; stronger effect = higher value
# [13] = target: 6-phosphogluconate dehydrogenase, decarboxylating (Homo sapiens) (UniProt P52209); assay: 6PGD enzyme inhibitors, primary screen, biochemical, human, recombinant enzyme, NADPH absorbance (AID 1159550;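 active means at least 20% inhibition of 6-phosphogluconate dehydrogenase activity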); settings: recombinant 6PGD, NADPH absorbance 341 nm; at 10 µM; stronger effect = higher value
# 6-phosphogluconate dehydrogenase, decarboxylating (Homo sapiens), sequence (P52209 whole entry, looked up): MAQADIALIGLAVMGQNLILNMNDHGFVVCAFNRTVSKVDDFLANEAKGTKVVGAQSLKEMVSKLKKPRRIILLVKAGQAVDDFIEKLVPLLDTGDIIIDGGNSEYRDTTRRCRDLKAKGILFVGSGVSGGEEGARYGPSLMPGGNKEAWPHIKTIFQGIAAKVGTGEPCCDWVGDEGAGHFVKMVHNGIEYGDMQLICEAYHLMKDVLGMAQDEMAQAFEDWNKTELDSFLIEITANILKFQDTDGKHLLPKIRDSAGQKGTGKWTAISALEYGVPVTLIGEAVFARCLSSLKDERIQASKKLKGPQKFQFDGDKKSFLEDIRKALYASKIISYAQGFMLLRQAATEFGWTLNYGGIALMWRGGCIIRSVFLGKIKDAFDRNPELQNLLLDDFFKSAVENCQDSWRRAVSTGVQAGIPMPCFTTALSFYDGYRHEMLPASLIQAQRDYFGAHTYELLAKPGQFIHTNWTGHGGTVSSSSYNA
# [14] = modulation of C. elegans fzo-1 (AID 1259413; call rule not given here;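 further: fzo-1 mutant C. elegans worms in liquid wells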); settings: C. elegans fzo-1 modulator screen, mean read-out; stronger effect = higher value
# [15] = differential killing of epithelial or mesenchymal cells, primary screen, imaging, PC-3E GFP, TEM4-18 mCherry, co-culture (AID 1345086;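 active means compounds killing one labelled cell type while sparing the other, by normalised counts and ratio limits, not self-fluorescent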;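 further: cells exposed to compound for 72 h before imaging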;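 on red/green cell ratio (normalised): normalised mesenchymal count divided by normalised epithelial count so high means epithelial killing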); settings: imaging cell counts, at 1 µM
# [16] = survival rescue of mitochondrial mutant cells in low glucose, primary screen, MELAS cybrids, Rieske KO mouse fibroblasts, CellTiter-Glo (AID 1508586;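 active means mean z-score across replicates of 1.96 or higher in either the MELAS or the Rieske mutant cell line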;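 further: z relative to plate mean and SD of compound and empty wells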)
# [17] = target: NAD(+) hydrolase SARM1 (Homo sapiens) (UniProt Q6SZW1); assay: SARM1 TIR NADase inhibitors, cell lysate, NAD-Glo luminescence (AID 1508614;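 active means compound whose remaining NAD level is above about 45 nM, limit read from the data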); settings: SAM-TIR HEK293T lysate NADase, at 1 µM, stronger effect = higher value
# NAD(+) hydrolase SARM1 (Homo sapiens), sequence (Q6SZW1 whole entry, looked up, the tested form may be a part): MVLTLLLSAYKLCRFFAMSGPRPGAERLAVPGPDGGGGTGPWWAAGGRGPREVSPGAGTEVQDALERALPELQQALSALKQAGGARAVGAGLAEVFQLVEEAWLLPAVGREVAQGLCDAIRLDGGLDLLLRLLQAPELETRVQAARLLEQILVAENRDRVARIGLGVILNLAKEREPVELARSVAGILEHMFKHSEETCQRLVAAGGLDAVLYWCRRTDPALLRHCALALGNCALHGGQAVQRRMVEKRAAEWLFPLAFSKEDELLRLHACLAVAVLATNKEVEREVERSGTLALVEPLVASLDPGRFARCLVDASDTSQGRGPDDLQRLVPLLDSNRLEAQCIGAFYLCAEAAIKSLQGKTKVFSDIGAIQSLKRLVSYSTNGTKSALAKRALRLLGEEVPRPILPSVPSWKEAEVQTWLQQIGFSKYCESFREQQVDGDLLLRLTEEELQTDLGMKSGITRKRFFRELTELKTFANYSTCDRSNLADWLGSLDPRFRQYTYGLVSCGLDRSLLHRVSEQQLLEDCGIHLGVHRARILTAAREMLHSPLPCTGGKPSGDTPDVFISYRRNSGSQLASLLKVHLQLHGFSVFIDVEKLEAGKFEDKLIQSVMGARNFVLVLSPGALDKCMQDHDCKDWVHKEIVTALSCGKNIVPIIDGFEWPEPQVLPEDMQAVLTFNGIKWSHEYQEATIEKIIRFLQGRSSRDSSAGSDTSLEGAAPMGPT
# [18] = target: Mitogen-activated protein kinase 7 (Homo sapiens) (UniProt Q13164); assay: ERK5 transactivation activators in reporter cells, primary screen, cell-based, HTS (AID 1508626;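 active means luciferase signal above three times the same-plate solvent-only control wells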;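 further: luciferase driven by Gal4-ERK5 fusion binding five Gal4 sites before minimal TATA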); settings: HeLa Gal4-ERK5 transactivation, 18 h, at 5 µM, stronger effect = higher value
# Mitogen-activated protein kinase 7 (Homo sapiens), sequence (Q13164 whole entry, looked up, the tested form may be a part): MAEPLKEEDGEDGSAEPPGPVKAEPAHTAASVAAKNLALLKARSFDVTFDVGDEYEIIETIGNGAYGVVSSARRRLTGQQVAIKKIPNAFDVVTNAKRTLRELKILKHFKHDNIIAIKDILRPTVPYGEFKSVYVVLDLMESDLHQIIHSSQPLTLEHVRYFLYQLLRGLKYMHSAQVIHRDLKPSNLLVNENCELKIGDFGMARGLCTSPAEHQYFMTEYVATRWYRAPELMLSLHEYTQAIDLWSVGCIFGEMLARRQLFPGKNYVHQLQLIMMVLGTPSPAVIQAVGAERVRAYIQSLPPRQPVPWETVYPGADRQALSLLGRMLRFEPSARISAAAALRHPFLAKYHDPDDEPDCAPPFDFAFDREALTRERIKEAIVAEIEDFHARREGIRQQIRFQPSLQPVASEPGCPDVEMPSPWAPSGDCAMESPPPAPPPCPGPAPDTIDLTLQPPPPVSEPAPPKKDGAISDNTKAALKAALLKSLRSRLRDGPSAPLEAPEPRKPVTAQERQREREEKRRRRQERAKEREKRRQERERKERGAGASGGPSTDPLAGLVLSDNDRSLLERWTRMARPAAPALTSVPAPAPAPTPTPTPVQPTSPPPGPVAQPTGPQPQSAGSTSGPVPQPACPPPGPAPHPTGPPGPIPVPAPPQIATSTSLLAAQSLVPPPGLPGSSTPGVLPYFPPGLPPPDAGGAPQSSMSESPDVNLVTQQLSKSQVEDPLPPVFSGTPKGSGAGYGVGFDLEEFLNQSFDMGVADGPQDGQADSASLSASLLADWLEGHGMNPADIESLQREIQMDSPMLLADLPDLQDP
# [19] = stronger effect = lower value, cell number ratio, induced over uninduced
# [20] = measured here: relative caspase fold change +Dox/-Dox
# [21] = measured here: total cells with miR-34 induction, stronger effect = lower value
# [22] = measured here: total cells without miR-34 induction
compound,measurement,setting,value
CCN(CC)CCOc1ccc(Cc2ccccc2)cc1,nuclear beta-catenin stimulation,[1]; at 10 µM,2.1% (inactive)
same,nuclear beta-catenin stimulation,"[1]; stimulation, at 2 µM",14.6%
same,viability decrease,[2],67.3% (active)
same,inhibition of viability,[3],67.4% (active)
same,viability decrease (inhibition),[4],83.4% (active)
same,viability decrease (inhibition),[5],55.9% (active)
same,fold change,[6]; [19],0.97 (inactive)
same,fold change,[6]; [20],0.737
same,cell count,[6]; [21],8340
same,cell count,[6]; [22],8600
same,z-score,[7],-0.96 (inactive)
O=C(O)C1CCC1,nuclear beta-catenin stimulation,[1]; at 10 µM,-0.9% (inactive)
same,nuclear beta-catenin stimulation,"[1]; stimulation, at 2 µM",6.2%
same,viability decrease,[2],-0.7% (inactive)
same,inhibition of viability,[3],13.6% (inactive)
same,viability decrease (inhibition),[4],1.4% (inactive)
same,viability decrease (inhibition),[5],6.3% (inactive)
CCO[C@H](Cc1ccc(OCCc2ccc(OS(C)(=O)=O)cc2)cc1)C(=O)O,nuclear beta-catenin stimulation,[1]; at 10 µM,1.2% (inactive)
same,nuclear beta-catenin stimulation,"[1]; stimulation, at 2 µM",7.6%
same,viability decrease,[2],8.6% (inactive)
same,inhibition of viability,[3],-7.7% (inactive)
same,viability decrease (inhibition),[4],-5.9% (inactive)
same,viability decrease (inhibition),[5],-11.3% (inactive)
Cc1cc(-n2nc3ccc(Cl)cc3n2)c(O)c(C(C)(C)C)c1,nuclear beta-catenin stimulation,[1]; at 10 µM,3.3% (inactive)
same,nuclear beta-catenin stimulation,"[1]; stimulation, at 2 µM",10.1%
same,viability decrease,[2],29.7% (inactive)
same,inhibition of viability,[3],22.8% (inactive)
same,viability decrease (inhibition),[4],1.3% (inactive)
same,viability decrease (inhibition),[5],8% (inactive)
C[C@@H](c1ncncc1F)C(O)(Cn1cncn1)c1ccc(F)cc1F (stereo partly specified),insulin secretion stimulation,[8],3.8% (inactive)
same,viability decrease,[2],-3.3% (inactive)
same,tube area decrease,[9],-5.2% (inactive)
same,GLP1 secretion stimulation,[10],-0.7% (inactive)
same,inhibition of viability,[3],11.9% (inactive)
same,viability decrease (inhibition),[4],4.6% (inactive)
same,viability decrease (inhibition),[5],-4.3% (inactive)
CCCC(=O)Nc1ccc(OCC(O)CNC(C)C)c(C(C)=O)c1 (stereo unspecified),inhibition,[11],-2.9%
same,survival,[12],12.1 (inactive)
same,insulin secretion stimulation,[8],0.7% (inactive)
same,viability decrease,[2],-32% (inactive)
same,tube area decrease,[9],13.3% (inactive)
same,GLP1 secretion stimulation,[10],0.9% (inactive)
same,inhibition of viability,[3],2.87% (inactive)
same,viability decrease (inhibition),[4],15.1% (inactive)
same,viability decrease (inhibition),[5],-8.8% (inactive)
same,inhibition,[13],5.09% (inactive)
same,mean signal,[14],238 (inactive)
same,red/green cell ratio (normalised),"[15]; actives lie on both sides, counts scaled to control wells, 1 = unselective",0.87 (inactive)
same,normalised cell number,[15]; measured here: epithelial PC-3E GFP cell survival,1.07
same,normalised cell number,[15]; measured here: mesenchymal TEM4-18 mCherry cell survival,0.93
same,z-score,"[16]; MELAS cybrid survival, CellTiter-Glo 48 h, stronger effect = higher value",-0.162 (inactive) and 0.587 (inactive)
same,z-score,"[16]; Rieske KO mouse fibroblast survival, CellTiter-Glo 72 h",-0.138 and 0.913
same,remaining NAD,[17],10 nM (inactive)
same,luciferase signal,[18],60 AU (inactive)
same,z-score,[7],1.51 (inactive)
COc1ccccc1N1CCN(CCCCNC(=O)c2ccc(-c3ccc(C(C)=O)cc3)cc2)CC1,nuclear beta-catenin stimulation,[1]; at 10 µM,9.8% (inactive)
same,nuclear beta-catenin stimulation,"[1]; stimulation, at 2 µM",9.2%
same,viability decrease,[2],55.6% (active)
same,inhibition of viability,[3],51.4% (active)
same,viability decrease (inhibition),[4],69.7% (active)
same,viability decrease (inhibition),[5],13.8% (inactive)
same,fold change,[6]; [19],0.929 (inactive)
same,fold change,[6]; [20],0.93
same,cell count,[6]; [21],8920
same,cell count,[6]; [22],9600
same,z-score,[7],-0.635 (inactive)
